The structures appear in SMILES notation. Compounds without any hit were thinned out: in the full panel of roughly 83,000, 20% have a hit.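 Single-concentration screen, 48 h exposure, 96-well plates. Endpoint: percent growth. Below 10 = active.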 A number with no mark means an inactive call. Active and inactive are the calls of the source.

In this experiment the test system is HCT-116 colon. Kind of experiment: NCI-60 one-dose screen, 48 h (100 = growth as untreated, 0 = no growth, -100 = all killed). The note with it: 10 µM unless noted.
Take `Nc1cc(C(=O)N/N=C\c2ccc(OC(F)F)c(OC3CCCC3)c2)nn1CC(O)c1ccccc1` (stereo not given): the growth was 103%. Consider `Clc1ccc2[nH]cc(-c3nn4cc(-c5ccncc5)nc4s3)c2c1`, for which the growth was 10.8%. Consider `CN1CC[C@@H]2[C@@]3(C)CC[C@H](O)C(C)(C)[C@@H]3CC[C@@]2(C)[C@]2(C)CC[C@@]3(CO)CCC(C)(C)C[C@@H]3C12` (stereo not given in full), for which the growth was 77.9%.

Regarding `Brc1cc(-c2cc(-c3ccc4c(c3)OCCO4)[nH]n2)cs1`, the growth was 41.5%.

`NS(=O)(=O)c1ccc(Nc2nc(Nc3ccccc3)nc(N3N=C(c4ccc(Cl)cc4)CC3c3ccc(Cl)cc3)n2)cc1` (stereo not given): the growth is 14.1%. As to `O=C(N/N=C\c1ccc([N+](=O)[O-])cc1)c1ccc2nc(-c3ccc(Br)cc3)[nH]c2c1`, the growth is -37.2% (active). As to `O=C(/C=C/c1cccc(C(F)(F)F)c1)Nc1cccc(C(F)(F)F)c1`, the growth is 21%. Take `Brc1cccc(-c2cc(-c3ccc4c(c3)OC=CO4)[nH]n2)c1`: the growth was 23.3%. Consider `CCc1cc2c(cc1Cl)nc1c(=O)[nH]c(=O)nc-1n2CCOCC(C)C`, for which the growth was 37.9%. As for `CCCCSC1=C(Cl)CN(c2ccccc2)C1=O`, the growth is 104%. `Brc1ccc(-c2cc(-c3ccc4c(c3)OC=CO4)n[nH]2)s1`: the growth was 91.5%.

As to `O=c1c2cc(-c3ccc(F)cc3F)ccc2n(Nc2ccccc2)c(=O)n1-c1cccc(C(F)(F)F)c1`, the growth was 7.14% (active). Turning to `CN1CCN(CCCCCC(=O)Nc2nc(-c3cccc(NS(=O)(=O)c4cccc5c(N(C)C)cccc45)c3)cs2)CC1`, the growth is 51.6%. As for `CCCCc1nc2c(N)nc3ccccc3c2n1Cc1cccc(CN)c1`, the growth was 23%.

With `CCCCCCCCCCCC(=O)NC(C)(C)C(=O)N1CCCC1C(=O)NC(C)(C)C(=O)NC(C)(C)C(=O)N1CCCC1C(=O)NC(C)(C)C(=O)NC(C)(C)C(=O)N1CCCC1C(=O)NC(C)C(=O)NCCC(=O)NC(C)C(=O)NC(C)(C)C(=O)NC(C)(C)C(=O)NC(C)(C)C(=O)NCCC(=O)NC(C)(C)C(=O)NC(C)(C)C(=O)NC(C)(C)C(=O)NC(C)C(=O)NCCC(=O)O` (stereo not given), the growth is -94.8% (active).

In the case of `NS(=O)(=O)c1ccc(Nc2nc(N/N=C/c3ccc4c(c3)OCO4)nc(Nc3ccccc3)n2)cc1`, the growth was 36.7%. For `O=[N+]([O-])c1ccc(NC(=S)NNC(=S)Nc2ccc(Br)cc2)cc1`, the growth was 90.6%. As to `Cc1cc(=O)[nH]c(O)c1C#N`, the growth was 104%. As for `Cc1ccc(OCc2occc2C(=O)N2CCOCC2)cc1`, the growth is 105%.

Take `O=C1C(SCc2ccccc2)=C(Cl)CN1c1ccccc1`: the growth is 88.5%. Then `COc1ccc(C2C(C#N)=C(/N=C/c3ccc(Cl)cc3)Oc3c2sc2c(C)cccc32)cc1` (stereo not given), with 13.4%; and `CN(C)CCNc1ccc2ncc(C#Cc3cncc(C(=O)Nc4ccc(CN5CCN(C)CC5)c(C(F)(F)F)c4)c3)n2n1`, with 5.01% (active). Then `CN1CCC[C@]2(C)[C@H]3CC[C@@H]4[C@@H]5[C@H]6OC[C@@]5(CCC6(C)C)CC[C@@]4(C)[C@]3(C)CC[C@H]2C1(C)C`, with 15.4%; and `COc1ccccc1/C=C/C(=O)c1nnn(-c2ccc(F)cc2)c1C`, with 10.7%. Consider `CC(C)[C@H]1c2[nH]c3ccccc3c2C[C@H]2C(=O)N(CCCCCCC(=O)NO)CC(=O)N12`, for which the growth is 59.2%. Regarding `COC(=O)CCCNCCCn1ccc2cc(NCc3cccc(-c4ccccc4)c3C)ccc21`, the growth is 53%. The value for `C=C(C=O)[C@@H]1CC[C@]2(C(=O)O)CC[C@]3(C)C(CC[C@@H]4[C@@](C)(CCC#N)[C@H](C(=C)C=O)CC[C@]43C)[C@@H]12` (stereo not given in full) was -82.8% (active); that for `CC1(C)CC[C@]23CC[C@]4(C)[C@H](CC[C@@H]5[C@@]6(C)CC[C@H](NCO)C(C)(C)[C@@H]6CC[C@]54C)[C@H]2[C@H]1OC3` was -9.59% (active). For `O=C1/C(=C/C=C/c2ccco2)SC(=S)N1Cc1ccccc1`, the growth was 91%. The value for `COc1ccc(/C=N/NC(=O)c2c(N)nn(C)c2Nc2ccccc2)cc1Oc1ccccc1` was 79.8%; that for `Cc1[nH]c(C(=O)Nc2ccc(S(=O)(=O)N3CCCCC3)cc2OCCOCCOCCOCCOCCOCCOCCOCCOCCOc2cc(S(=O)(=O)N3CCCCC3)ccc2NC(=O)c2[nH]c(C)c3c2CCCCC3=O)c2c1C(=O)CCCC2` was -32.3% (active). As to `COc1ccc(C(=NNS(=O)(=O)c2ccc(C)cc2)c2ccccc2)cc1OC`, the growth was 96.3%. The value for `CNC(=O)c1cc(Oc2ccc3c(c2)sc2nc(-c4ccc(N(C)C)cc4)cn23)ccn1` was 8.11% (active). In the case of `CN1CCN(Cc2ccc(/C=N/Nc3ccnc4cc(Cl)ccc34)cc2)CC1`, the growth was 37%. `O=C1Nc2ccccc2/C1=N\c1nnc(-c2ccccc2)o1`: the growth was 103%. `COc1ccc2c(c1)C=CC1(O2)Oc2ccc(OC)cc2C=C1C` (stereo not given): the growth is 12.4%. Regarding `Cn1cc(-c2nn3cc(-c4ccncc4)nc3s2)c2cc(Br)ccc21`, the growth is 25%. Regarding `C#Cc1nc(/C=C/CCCCCCC(=O)NO)cs1`, the growth was 20%. The value for `CC[C@]12CC(C(=O)OC)=C3Nc4ccccc4[C@@]34CCN(C14)[C@@H]1c3cc4c(cc3O[C@@H]1[C@H]2O)NC1=C(C(=O)OC)C[C@@]2(CC)C3N(CC[C@@]143)C[C@H]1O[C@H]12` (stereo not given in full) was 2.44% (active); that for `O=C(CCCCCCN1CC(=O)N2[C@@H](C3CC3)c3[nH]c4ccccc4c3C[C@H]2C1=O)NO` was 33.4%.
